Most compounds without a hit are left out; they make up all but 1.6% or so of the library.
HTR5A ag ctr – counter-screen for OPRM1-OPRD1 agonists: human HTR5A agonism; P47898; HTR5A agonist assay, luminescence, cell-based; activation, % at 9.3 µM; hit rate 0.61% among 340,000; in the data active = activation mostly above about 9.5%, no sharp cut-off; inactive = mostly below about 7.6%;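 note: 0% = cells with vehicle only and 100% = reference agonist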
Target sequence (P47898 whole entry, looked up): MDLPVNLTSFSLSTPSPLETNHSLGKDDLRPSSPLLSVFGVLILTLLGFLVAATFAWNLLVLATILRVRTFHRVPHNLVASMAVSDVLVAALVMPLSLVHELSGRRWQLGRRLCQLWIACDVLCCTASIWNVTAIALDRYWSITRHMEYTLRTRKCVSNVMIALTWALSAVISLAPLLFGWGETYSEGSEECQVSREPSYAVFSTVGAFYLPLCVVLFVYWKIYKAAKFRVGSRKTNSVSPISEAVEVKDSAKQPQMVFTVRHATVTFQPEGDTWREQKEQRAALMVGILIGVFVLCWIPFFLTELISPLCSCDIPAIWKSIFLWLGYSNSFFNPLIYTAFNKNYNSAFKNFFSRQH
m5-HT2A agonist – agonists of mouse serotonin 5-HT2A receptor (HTR2A) | CHO-K1 mHTR2A beta-arrestin complementation, luminescence; percent of 30 µM serotonin response | activation, % at 7.6 µM | hit rate 0.66% among 360,000;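 active = activation above a run cutoff, the mean activation of all tested compounds plus 3 SD, cut at about 14% in these data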;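 note: 0% = plate median of compound wells and 100% = 30 µM serotonin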
OPRM1-OPRD1 ag – agonists of human mu-delta opioid receptor heterodimerization; AID 504326; cells, OPRM1-OPRD1 heterodimerization, luminescence; activation, % at 9.3 µM; P35372+P41143; hit rate 0.3% among 340,000; in the data active = activation above about 18%;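 note: 0% = vehicle-treated cells and 100% = reference agonist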
OPRM1-OPRD1 inv – inverse agonists of human mu-delta opioid receptor heterodimerization. P35372+P41143. cell-based MOR-DOR heterodimer luminescence, inverse agonism. inhibition, % at 9.3 µM. hit rate 0.21% among 340,000. AID 504357; in the data active = inhibition above about 22%, passing the limit was not always enough;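 note: 0% = cells with DMSO and 100% = wells without cells with DMSO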
HTR5A inv ctr – inverse agonist of human HTR5A in OPRM1-OPRD1 counter-screen; AID 504634; P47898; HTR5A cell line, luminescence, inverse agonism; hit rate 0.083% among 340,000; inhibition, % at 9.3 µM; in the data active = inhibition mostly above about 23%, no sharp cut-off; inactive = mostly below about 18%;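 note: 0% = cells with DMSO and 100% = no-cell wells with DMSO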
OPRM1 ag – activates human mu opioid receptor in HTR2A counterscreen. shares compounds with m5-HT2A agonist. U2OS OPRM1 beta-arrestin PathHunter, luminescence; DMSO 0%, DAMGO 9.3 µM 100%. activation, % at 9.3 µM. hit rate 5.3% among 2,300. AID 624380;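 active = mean activation above the mean of DMSO-only wells plus 3 SD, cut at about 0.5% in these data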
m5-HT2A ag conf – confirmation of mouse HTR2A serotonin receptor agonists. shares compounds with m5-HT2A agonist. CHO-K1 PathHunter beta-arrestin recruitment, luminescence; DMSO 0%, 30 µM serotonin 100%. activation, % at 7.6 µM. hit rate 19% among 2,300. AID 624381;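 active = mean activation across triplicates above the hit threshold derived in the original primary screen, cut at about 15% in these data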
Starred values were filed as active, the others as inactive; x = no result given; ! = not active in a repeat.

SMILES	HTR5A ag ctr	m5-HT2A agonist	OPRM1-OPRD1 ag	OPRM1-OPRD1 inv	HTR5A inv ctr	OPRM1 ag	m5-HT2A ag conf
C(=C\c1ccc2nncn2c1)/c1ccccc1	x	6	x	x	x	x	x
CC(C)(C)C1CCC(OCC(O)CN2CCN(c3ccccn3)CC2)CC1 (stereo not drawn)	1	18*	10	-46	-2	0	94*
COc1cccc(-n2cc(CNCc3cn(C)nc3-c3ccccc3F)cn2)c1	0	30*	5	-27	1	0	97*
CC1CCCC(NC(=O)c2cc(S(=O)(=O)N3CCCCC3)c[nH]2)C1C (stereo not drawn)	x	1	x	x	x	x	x
CC(C)(C)S(=O)N1Cc2cc(C(=O)N3CCc4ccccc4C3)nc(-c3cccc(-c4ccncc4)c3)c2[C@H]1CCO (stereo partly drawn)	x	1	x	x	x	x	x
N/C(=N\OC(=O)c1ccccc1Cl)c1cccc([N+](=O)[O-])c1	1	15*	6	-28	-4	0	-6
COc1cccc(CC2(CO)CCCN(Cc3ccc(-c4ccco4)cc3)C2)c1 (stereo not drawn)	-1	-5	3	-14	1	x	x
c1ccc(-c2nc(C3CCCCC3)c3sccc3n2)cc1	-6	-2	1	-6	-5	x	x
CC(=O)N1CCN(C(=S)NC(=O)c2ccc(S(=O)(=O)N3CCOCC3)cc2)CC1	1	16*	-2	9	-4	-1	-3
CCCCCCCCCS(=O)(=O)Nc1cc(C)ccn1	5	4	-2	10	-13	x	x
c1ccc(CCNc2ccc3nncn3n2)cc1	4	16*	-4	18	-11	0	-6
O=C(/C=C/c1ccc([N+](=O)[O-])cc1)N1CCN(S(=O)(=O)c2ccccc2)CC1	-1	18*	-1	5	4	0	-4
COc1ccc(-c2oc3c(c2-c2cnc(OC)nc2)C(O)CC3)cc1 (stereo not drawn)	x	-1	x	x	x	x	x
CC(CN1CCOCC1)OC(=O)/C=C/c1ccccc1 (stereo not drawn)	8	-3	1	-8	-20	x	x
CCCC(=O)N1CC2(C)CN(C(=O)CCC)CC(CCC)(C1)C2=O	1	16*	0	2	-18	-1	-4
O=C(O)CSc1cnc2ccccc2n1	-8	18*	3	-16	2	-1	-3
CCCCCCSc1cc(C)nc2ncnn12	1	21*	0	0	-11	0	4
CCOC(=O)N1CCN(C(c2ccc(F)cc2)c2sc3nc(C)nn3c2O)CC1 (stereo not drawn)	-6	32*	-1	6	-17	-1	-3
COc1ccc(NC(=O)N2CCC(C(=O)c3ccc4c(c3)OCCO4)CC2)cc1	5	17*	0	0	-11	-1	-4
Cc1ccc(S(=O)(=O)N(C)C[C@H]2Oc3cc(C#Cc4ccccc4)ccc3S(=O)(=O)N([C@H](C)CO)C[C@@H]2C)cc1	x	-2	x	x	x	x	x
OC(c1ccc(Cl)c(F)c1)c1ncc(-c2cccc(F)c2)[nH]1 (stereo not drawn)	x	9	x	x	x	x	x
NS(=O)(=O)c1ccc(NC(=S)N2CCN(c3ccc(Cl)c(Cl)c3)CC2)cc1	2	35*	3	-13	17	0	10
CCOC(=O)N1CCC(N(CCOC)C(=O)Nc2ccc(CC)cc2)CC1	2	-6	2	-11	-5	x	x
CC(=O)OCCNC(=O)c1cc2ccccc2oc1=O	3	-4	-2	9	-7	x	x
COc1cccc(-c2nc(NCC3CCCO3)c3ccccc3n2)c1O (stereo not drawn)	2	32*	1	-4	9	0	15*
SMILES	HTR5A ag ctr	m5-HT2A agonist	OPRM1-OPRD1 ag	OPRM1-OPRD1 inv	HTR5A inv ctr	OPRM1 ag	m5-HT2A ag conf
CCCCC[C@H](C)N1C[C@@H](COCc2ccccc2)Oc2cc(N3CCC[C@H]3C(N)=O)ccc2S1(=O)=O	x	12	x	x	x	x	x
CC(C)(C)NC(=O)C(c1ccc(C#N)cc1)n1c(=O)c(-c2ccco2)nc2ccccc21 (stereo not drawn)	x	-1	x	x	x	x	x
COc1cc(C)c(NC(=O)COc2cccc3c2OC(C)(C)C3)cc1OC	6	-2	-1	4	-14	x	x
CC(C)Cn1c(=O)c2ccccc2n2c(CCC(=O)NC3CCN(Cc4ccccc4)CC3)nnc12	5	19*	-1	7	-19	-1	6
O=S1(=O)N[C@H](Cc2ccccc2)COc2cc(N3CCN(Cc4ccccc4F)CC3)ccc21	x	4	x	x	x	x	x
Cc1cc(CN(C)C(=O)C2CCC(=O)N(CCc3ccccc3)C2)n[nH]1 (stereo not drawn)	3	4	1	-8	-25	x	x
Cc1ccccc1N(CC(=O)N/N=C/c1ccc(Cl)cc1)C(=O)c1ccccc1	-2	3	8	-45	6	x	x
CC(C)C(=O)N1CCCC1(C)C(=O)NCc1ccccn1 (stereo not drawn)	x	-1	x	x	x	x	x
CC(C)C(=O)Nc1ccc(C(=O)NNC(=S)NC(=O)c2ccco2)cc1	-1	15*	-2	12	3	-1	2
O=C(CN1CCN(C(=O)c2ccccc2)CC1)NC(=O)NCCC1=CCCCC1	1	20*	-1	4	-3	-1	-3
COc1ccc(F)cc1-c1cc(NC(C)=O)c2ncc(-c3cccc(C(F)(F)F)c3)n2c1	x	1	x	x	x	x	x
CNc1cc(-c2cccc(C(=O)N3CCOCC3)c2)ncn1	x	1	x	x	x	x	x
CCN(CC)S(=O)(=O)c1ccc2[nH]c(=O)cc(C(=O)NCc3ccccc3)c2c1	6	10	-1	7	-15	x	x
O=C1C=C(c2n[nH]nc2-c2ccccc2)C[C@@H](c2ccc(F)cc2)C1	x	15*	x	x	x	-1	-4
CC(C)NC(=O)C1(C)CN(S(C)(=O)=O)CC(=O)N1Cc1cccs1 (stereo not drawn)	x	12	x	x	x	x	x
Cc1ccc(-c2csc(NC(=O)c3cccc(C)c3)c2C(=O)O)cc1	4	15*	-1	4	-48	0	-2
CCN(CC)C(=O)c1cccc(-c2csc(C(C)(NC(C)=O)c3ccc(OC)cc3)n2)c1 (stereo not drawn)	x	0	x	x	x	x	x
CCOc1ccccc1NC(=O)CCN1CCN(S(=O)(=O)c2ccc(Br)cc2)CC1	6	17*	-2	7	-11	0	1
O=C(CCS(=O)(=O)c1ccccc1)N1CCOCC1	-1	2	-3	13	4	x	x
O=C(COc1ccccc1)N/N=C/c1ccc([N+](=O)[O-])o1	-3	-2	7	-46	-12	x	x
COc1ccc(S(=O)(=O)N(C)C[C@@H]2OCc3cnnn3CCCC(=O)N([C@H](C)CO)C[C@@H]2C)cc1	x	-3	x	x	x	x	x

Screening results: PubChem, The Scripps Research Institute Molecular Screening Center
